The list is not random: actives were taken first. Their share in the collection is about 10%.
KB-3-1 tox – kills parental KB-3-1 adenocarcinoma cells; KB-3-1 viability, CellTiter-Glo ATP luminescence, 72 h; Potency, µM (doses to about 46.1 µM), actives largely listed as cytotoxic; hit rate 1.4% among 400,000; AID 1347075; further: on the % scale 0 is the no-effect control and ±100 the full control effect; nearly all actives have a fitted effect of over 60% in size
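Cytotoxicity in the drug-sensitive parental line KB-3-1 was scored as loss of CellTiter-Glo luminescence following 72 h incubation with compound. Values come from curve fitting of normalized concentration-response data.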
VP16 counter – counter-screen for ROR gamma inhibitors: Gal4-VP16 reporter; Drosophila S2 Gal4-VP16 UAS-luciferase, luminescence, 20 h; Potency, µM (series often up to 53.6 µM), without a hit: top-dose activity, negative = inhibition, hits mostly inhibitors; hit rate 3.5% among 310,000;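 further: Gal4-VP16 expression switched on by copper sulfate through the metallothionein promoter; on the % scale 0 is the no-effect control and ±100 the full control effect; nearly all actives have a fitted effect of over 50% in size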
RORgamma inh – ROR gamma (mouse) transcription inhibition; AID 2551; Drosophila S2 Gal4-RORgamma UAS-luciferase reporter, 20 h; hit rate 5.4% among 310,000; Potency, µM (series often up to 53.6 µM), without a hit: at the top dose activity change, negative = inhibition, actives largely listed as inhibitors; further: on the % scale 0 is the no-effect control and ±100 the full control effect; nearly all actives have a fitted effect of over 60% in size
Target sequence (P51450 whole entry, looked up, the tested form may be a part): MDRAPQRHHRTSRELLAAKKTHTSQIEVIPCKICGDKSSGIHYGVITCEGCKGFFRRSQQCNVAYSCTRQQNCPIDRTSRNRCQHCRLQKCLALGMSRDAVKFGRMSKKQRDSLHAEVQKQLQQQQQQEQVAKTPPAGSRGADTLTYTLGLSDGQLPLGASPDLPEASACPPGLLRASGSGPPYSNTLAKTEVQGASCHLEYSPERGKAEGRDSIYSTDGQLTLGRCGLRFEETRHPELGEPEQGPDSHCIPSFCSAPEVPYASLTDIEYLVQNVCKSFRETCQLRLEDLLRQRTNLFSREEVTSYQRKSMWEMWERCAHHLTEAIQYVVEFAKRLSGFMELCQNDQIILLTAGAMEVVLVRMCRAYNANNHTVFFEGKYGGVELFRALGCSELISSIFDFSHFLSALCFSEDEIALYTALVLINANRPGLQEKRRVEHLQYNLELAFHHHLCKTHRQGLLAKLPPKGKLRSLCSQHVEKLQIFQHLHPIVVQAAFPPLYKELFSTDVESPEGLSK
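Drosophila S2 cells stably expressing Gal4-DBD/mouse RORγ fusion under metallothionein promoter plus UAS-luciferase; compound 1 h, then 700 uM CuSO4 induction for 20 h at ambient temperature; inhibition read as reduced luminescence.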
SW480 rerep – inducers of DNA re-replication in SW480 colon cancer cells. hit rate 1.8% among 340,000. Potency, µM (top dose mostly 46.1 µM), without a hit: at the highest dose re-replication activation, usual class: activators. SW480 DNA re-replication, Hoechst DNA content imaging, 48 h; further: % of control where 0% means no effect; nearly all actives have a fitted effect of over 55% in size
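Image-based DNA-content assay: after two days of treatment, nuclei were labelled with the DNA dye Hoechst and imaged, and hits were compounds raising the count of nuclei showing high fluorescence intensity.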
MCF10A rerep – DNA re-replication induction in MCF 10a cells; hit rate 2.9% among 350,000; AID 624296; Potency, µM (doses to about 46.1 µM), without a hit: at the top dose activity, positive = re-replication, hits mostly activators; MCF 10A DNA re-replication, Hoechst nuclear intensity, 48 h; further: % of control where 0% means no effect; nearly all actives have a fitted effect of over 50% in size
KB-V1 MDR tox – kills drug-selected multidrug resistant KB-V1 cells. hit rate 3.4% among 400,000. Potency, µM (top dose mostly 46.1 µM), most hits filed as cytotoxic. KB-V1 MDR cells viability, CellTiter-Glo, 72 h. AID 1347076; further: on the % scale 0 is the no-effect control and ±100 the full control effect; nearly all actives have a fitted effect of over 60% in size
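KB-V1, DMEM (no phenol red) + 10% FBS; cpd pin-transferred, titration series; 72 h, 37 degrees C; CellTiter-Glo, luminescence. Data normalized, curve-fit.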
Numbers without * were called inactive; i = inactive; ? = inconclusive; . = no result shown; ! = a repeat was not active. The call rests on the fitted dose curve; in most records, active means well fitted curve in the direction sought with a large enough effect; inconclusive means small, poorly fitted or top-dose-only effect, or another doubt; inactive means no such curve, though single readings can be large; an effect the other way counts as inactive or inconclusive. Potency means the concentration at half of the fitted maximal effect.

SMILES	KB-3-1 tox	VP16 counter	RORgamma inh	SW480 rerep	MCF10A rerep	KB-V1 MDR tox
NC(Cc1cc(I)c(Oc2ccc(O)c(I)c2)c(I)c1)C(=O)O (stereo unspecified)	.	-0.5%	14.9%	.	.	.
COc1nc(OC)nc(N2CCC(C(=O)NCC3CCCCC3)CC2)n1	i	-12.4%	7.5%	-15.4%	1.3%	18.4µM*
O=C(CSc1nc2ccccc2s1)N/N=C/c1ccc(C(=O)O)cc1	i	2.7%	5.4%	-2.6%	-1.0%	?
C=CCSc1nnc(NC(=O)C23CC4CC(CC(NC(C)=O)(C4)C2)C3)s1	i	12.6µM*	1.5%	20.1%	-3.7%	i
COc1ccccc1-c1oc2ccccc2c1-c1ccc2c(c1)OCO2	i	.	.	-4.7%	?	i
CN(C)NC(=S)NC1CC2CCC1C2 (stereo unspecified)	i	12.6µM*	5.62µM*	0.1%	-3.4%	i
CC(=O)C1=C(C)NC(SCC(=O)c2ccccc2)=C(C#N)C1c1ccco1 (stereo unspecified)	.	?	41.7%	.	.	.
CCc1c(C)[nH]c2ccccc2c1=O	i	?	-14.4%	-1.9%	-3.2%	i
CN(C)c1ccc(C(=C2C=CC(=[N+](C)C)C=C2)c2ccc(N(C)C)cc2)cc1	2.59µM*	1.58µM*!	1.12µM*	?	3.4%	i
COc1ccc(NC(=O)CN2CCCN(Cc3ccc(Cl)cc3)S2(=O)=O)cc1Cl	i	.	.	.	.	i
O=C(CSc1oc(-c2cccs2)nc1S(=O)(=O)c1ccccc1)NC1CCCCC1	i	-5.7%	?	16.4%	24.0%	3.66µM*
CCC(C)Sc1ccc(-c2nc3ccc(C)cn3c2NCc2ccccc2)cc1OC (stereo unspecified)	i	.	.	?	6.51µM*	?
COc1cccc(/C=N/N2C(=O)C3C4c5ccccc5C(c5ccccc54)C3C2=O)c1OC (stereo unspecified)	.	-3.2%	3.4%	.	.	.
CCCc1c(C)c2ccc(O)c(CN3CCN(c4ccc(F)cc4)CC3)c2oc1=O	i	.	.	.	.	i
C=CCn1c(SCc2ccc(Cl)cc2)nc2c1c(=O)[nH]c(=O)n2C	i	-0.2%	?	-1.6%	5.8%	16.4µM*
CC1CCN(C(=S)NC(=O)C2CCCCC2)CC1	i	?	12.6µM*	2.5%	-0.2%	i
O=C(O)CN(CC(=O)O)c1ccccc1OCCOc1ccccc1N(CC(=O)O)CC(=O)O	.	1.1%	-6.0%	.	.	.
Cc1ccc(Cl)cc1NC(=O)c1cc2ccccc2cc1O	9.2µM*	2.82µM*	5.01µM*	?	7.31µM*	?
N=c1c(S(=O)(=O)c2ccc(Br)cc2)cc2c(=O)n3ccccc3nc2n1Cc1ccco1	i	-9.3%	-3.2%	-2.0%	?	i
O=C(NCCc1csc(-c2cccnc2)n1)c1ccc(Cl)cc1	i	-8.6%	?	?	11.6µM*	i
Cc1ccc(S(=O)(=O)c2nc(-c3ccccc3Cl)oc2N(C)C)cc1	18.4µM*	6.5%	?	?	12.1%	10.3µM*
Cc1[nH]n(C2=NCCS2)c(=O)c1N=Nc1cccc(C(F)(F)F)c1	?	0.631µM*	0.282µM*	?	10.1%	i
Cc1c(C(=O)N(C)Cc2ccccc2)oc2c(Cl)cccc12	?	-24.5%	4.5%	21.2%	18.4µM*	?
CC1CCN(C(=O)/C(=C\c2cccs2)NC(=O)c2ccccc2)CC1	i	17.8µM*	2.82µM*	10.9%	-1.8%	?
CCOC(=O)N1CCN(C(=O)CN(c2ccc(OCc3ccccc3)cc2)S(C)(=O)=O)CC1	i	16.2%	19.7%	-4.1%	-13.8%	5.17µM*
Cc1ccccc1OCC(=O)N/N=C/c1ccc([N+](=O)[O-])o1	i	11.2µM*	2.51µM*	1.16µM*	23.1µM*	i
Cc1ccc(C(c2sc3nc(-c4ccco4)nn3c2O)N2CCCC2)cc1 (stereo unspecified)	i	.	.	.	.	i
COc1ccc(-n2cc(-c3ccccc3)c3c(=O)[nH]cnc32)cc1	i	18.4%	-41.2%	-0.3%	8.7%	i

Bioassay records as filed in PubChem BioAssay.
